# Data taken from publication PMC11062922 (Nature Chemical Biology, 2023).
# Like-named read-outs stand apart in the source and are kept apart here.
# Tests used:
# Parameters in all cases: species or system human, MV4-11 + K-562 + COLO205 + SK-N-BE2 + OVCAR-8
# CAMKK2 = conditions: read-out: apparent Kd; compound concentrations: 100 nM and 1000 nM (sheet 'Samples'), CATDS: 0.352133758471873; n = 1
# EGFR = conditions: read-out: apparent Kd, compound concentrations: 100 nM and 1000 nM (sheet 'Samples'), n = 1
# CDC42 = conditions: read-out: apparent Kd; compound concentrations:100 nM and 1000 nM (sheet 'Samples'); n = 1
# CDK7 = conditions: read-out: apparent Kd; compound concentrations:100 nM and 1000 nM (sheet 'Samples'); n = 1
# ERCC2 = conditions: read-out: apparent Kd; compound concentrations:100 nM and 1000 nM (sheet 'Samples'); n = 1
# FER = conditions: read-out: apparent Kd; compound concentrations:100 nM and 1000 nM (sheet 'Samples'); n = 1
# GAK = conditions: read-out: apparent Kd; compound concentrations:100 nM and 1000 nM (sheet 'Samples'); n = 1
# HSP90B1 = conditions: read-out: apparent Kd; compound concentrations:100 nM and 1000 nM (sheet 'Samples'); n = 1
# TNK2 = conditions: read-out: apparent Kd; compound concentrations:100 nM and 1000 nM (sheet 'Samples'); n = 1
# CDC42BPG = conditions: read-out: apparent Kd, compound concentrations: 100 nM and 1000 nM (sheet 'Samples'), n = 1
# CAMK2B = conditions: read-out: apparent Kd, compound concentrations: 100 nM and 1000 nM (sheet 'Samples'), n = 1
# FN3KRP = conditions: read-out: apparent Kd; compound concentrations: 100 nM and 1000 nM (sheet 'Samples'), CATDS: 0.322807069227038; n = 1
# NQO2 = conditions: read-out: apparent Kd; compound concentrations: 100 nM and 1000 nM (sheet 'Samples'), CATDS: 0.51408272608471794; n = 1
# CDC42BPB = conditions: read-out: apparent Kd; compound concentrations: 100 nM and 1000 nM (sheet 'Samples'), CATDS: 0.117626319285852; n = 1
# CIT = conditions: read-out: apparent Kd; compound concentrations: 100 nM and 1000 nM (sheet 'Samples'), CATDS: 0.106368492262706; n = 1
# CLK1 = conditions: read-out: apparent Kd; compound concentrations: 100 nM and 1000 nM (sheet 'Samples'), CATDS: 0.214527954353402; n = 1
# CLK4 = conditions: read-out: apparent Kd; compound concentrations: 100 nM and 1000 nM (sheet 'Samples'), CATDS: 0.24205596503661; n = 1
# MARK3 = conditions: read-out: apparent Kd; compound concentrations: 100 nM and 1000 nM (sheet 'Samples'), CATDS: 9.9321002689151103E-2; n = 1
# MELK = conditions: read-out: apparent Kd; compound concentrations: 100 nM and 1000 nM (sheet 'Samples'), CATDS: 9.4221597644958896E-2; n = 1
# PHKG2 = conditions: read-out: apparent Kd; compound concentrations: 100 nM and 1000 nM (sheet 'Samples'), CATDS: 0.61617859145014098; n = 1
# CAMK2D = conditions: read-out: apparent Kd; compound concentrations: 100 nM and 1000 nM (sheet 'Samples'), CATDS: 0.22355141461127601; n = 1
# CAMK2G = conditions: read-out: apparent Kd; compound concentrations: 100 nM and 1000 nM (sheet 'Samples'), CATDS: 0.16282933819825701; n = 1
# MAPK14 = conditions: read-out: apparent Kd; compound concentrations: 100 nM and 1000 nM (sheet 'Samples'), CATDS: 0.12639229047772599; n = 1
# MAPK1 = conditions: read-out: apparent Kd; compound concentrations: 100 nM and 1000 nM (sheet 'Samples'), CATDS: 0.13886491205571; n = 1
# MTHFD1 = conditions: read-out: apparent Kd; compound concentrations: 100 nM and 1000 nM (sheet 'Samples'), CATDS: 0.112540621038884; n = 1
# STK16 = conditions: read-out: apparent Kd; compound concentrations: 100 nM and 1000 nM (sheet 'Samples'), CATDS: 0.103320343146107; n = 1
# TGFBR2 = conditions: read-out: apparent Kd; compound concentrations: 100 nM and 1000 nM (sheet 'Samples'), CATDS: 0.26695766684010303; n = 1
smiles,measurement,setting,value
CN(C)C(=O)O[C@H]1CN[C@H](C#Cc2cc3ncnc(Nc4ccc(OCc5cccc(F)c5)c(Cl)c4)c3s2)C1 [GSK182497A],potency estimated from few doses,CAMKK2,2010 nM
same,potency estimated from few doses,EGFR; CATDS: 0.86194262245046105,175 nM
Cc1ccc2c(-c3ccnc(Nc4ccc(C(F)(F)F)cc4)n3)cnn2n1 [GW819776X],potency estimated from few doses,CDC42,1650 nM
same,potency estimated from few doses,CDK7,1750 nM
same,potency estimated from few doses,ERCC2,898 nM
same,potency estimated from few doses,FER,1180 nM
same,potency estimated from few doses,GAK,1400 nM
same,potency estimated from few doses,HSP90B1,99.9 nM
same,potency estimated from few doses,TNK2,1050 nM
Cc1ccc(NC(=O)c2ccc(Cl)c(Cl)c2)cc1-c1ccc(C(=O)Nc2ccncc2)cc1 [GSK1398460A],potency estimated from few doses,CDC42BPG; CATDS: 1,1100 nM
CS(=O)(=O)CCNCc1cc(-c2cc3c(Nc4ccc(OCc5cccc(F)c5)c(Cl)c4)ncnc3s2)cs1 [GSK300014A],potency estimated from few doses,CAMK2B; CATDS: 0.17838032280045099,575 nM
same,potency estimated from few doses,EGFR; CATDS: 0.186882259763333,481 nM
same,potency estimated from few doses,FN3KRP,112 nM
same,potency estimated from few doses,NQO2,48.6 nM
FC1=CC(C3=NC2=CC(OC)=C(OC)C=C2C(N[C@H]4[C@H]([C@](C)(O)C)CNC4)=N3)=C(O)C=C1.Cl.Cl [CCT241533],potency estimated from few doses,CDC42BPB,1010 nM
same,potency estimated from few doses,CIT,1490 nM
same,potency estimated from few doses,CLK1,163 nM
same,potency estimated from few doses,CLK4,121 nM
same,potency estimated from few doses,MARK3,2010 nM
same,potency estimated from few doses,MELK,2590 nM
same,potency estimated from few doses,PHKG2,20.8 nM
N#Cc1cccc(C(=O)NC2CCN(c3ccnc(Nc4ccc(F)cc4)n3)C2)c1 (centres unmarked) [GSK1379708A],potency estimated from few doses,CAMK2B; CATDS: 0.21240793687588,395 nM
same,potency estimated from few doses,CAMK2D,364 nM
same,potency estimated from few doses,CAMK2G,631 nM
same,potency estimated from few doses,MAPK14,1100 nM
same,potency estimated from few doses,MAPK1,879 nM
same,potency estimated from few doses,MTHFD1,1500 nM
same,potency estimated from few doses,STK16,1980 nM
CC(=O)c1cccc(NC(=O)NC2CCN(c3ccnc(Nc4ccc(F)cc4)n3)C2)c1 (centres unmarked) [GSK1379710A],potency estimated from few doses,CAMK2B; CATDS: 0.45537516387232402,658 nM
same,potency estimated from few doses,CDC42BPG; CATDS: 0.32700083085172899,1220 nM
same,potency estimated from few doses,TGFBR2,2000 nM
COc1ccc(-c2nn3ncccc3c2-c2ccnc(Nc3cccc(C(F)(F)F)c3)n2)cc1 [GW827105X],potency estimated from few doses,CDC42BPG; CATDS: 1,1920 nM
